From PubChem BioAssay
SARS PLP yeast = SARS-CoV PLP inhibition in yeast; S. cerevisiae expressing SARS-CoV PLpro, growth rescue; 330,000 compounds, 0.19% hits; Potency, µM (titrated, usually from 32.9 µM), most hits filed as activators; calls by dose curve; further: nearly all actives have a fitted effect of over 55% in size
Pf growth 96h = P. falciparum growth inhibition at 96 hours; Potency, µM (series often up to 28.7 µM), hits mostly inhibitors; 320,000 compounds, 6.9% hits; P. falciparum luciferase reporter growth, 96 h
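Cell-based qHTS: luciferase-tagged P. falciparum in erythrocytes (2% hematocrit, 0.05% parasitemia final) incubated with compounds for 96 hours, 37 C, 5% CO2; luciferase detection reagent then added and luminescence measured.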
Sm TGR inh = S. mansoni TGR enzyme inhibition. Potency, µM (series often up to 114 µM), actives largely listed as inhibitors. 360,000 compounds, 3% hits. Q962Y6. purified TGR, DTNB reduction, TNB absorbance 405 nm; further: nearly all actives have a fitted effect of over 60% in size
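Kinetic colorimetric format: TGR-catalysed, NADPH-driven DTNB reduction monitored via TNB absorbance. Enzyme dispensed at 20 nM; compound exposure 15 min at room temperature before reaction start.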
Pf growth 48h = inhibits P. falciparum growth in the first generation, 48 h | 310,000 compounds, 5.9% hits | Potency, µM (top dose mostly 28.7 µM), most hits filed as inhibitors | P. falciparum luciferase growth in erythrocytes, 48 h
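Erythrocytes infected with P. falciparum carrying an integrated firefly luciferase reporter (2% hematocrit, 0.1% parasitemia final) were exposed to compounds in RPMI 1640 with 0.5% Albumax at 37 C, 5% CO2. Growth inhibition was scored as reduced luminescence.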
HCMV inh = inhibitors of human cytomegalovirus; HFF cells, HCMV-luciferase reporter, 72 h; hits give low values; activity change, negative = inhibition, % at 57.5 µM; 410,000 compounds, 4.5% hits; in the data active means activity change below about -60%; inconclusive means no clear call, values can overlap the other calls; inactive means above about -39%
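HFF cells seeded 16 h at 37C, treated with compounds, infected with luciferase-reporter HCMV at MOI 1 PFU/cell; luciferase read at 72 h post infection, normalized to buffer-only and Salinomycin controls.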
HCV inh = blocks hepatitis C virus | Potency, µM (titrated, usually from 41.8 µM), actives largely listed as inhibitors | Huh7.5.1 HCVcc-Cre infection, luciferase reporter, 44 h | AID 651820 | 340,000 compounds, 3.4% hits
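Cells seeded at 1,000/well and cultured 4 h, then compounds added followed by HCVcc-Cre virus (~0.5 moi). After 44 h further culture, luciferase substrate was added, plates held 15 min at room temperature, and luminescence read for 15 sec.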
Each line names hits and unclear results; the compound was inactive in the other large screens; ! = a repeat was not active. Hits are enriched below; roughly 15% of the tested compounds scored in any of these assays. Unless noted, the call rests on the fitted dose curve; in most records, active means well fitted curve in the direction sought with a large enough effect; inconclusive means small, poorly fitted or top-dose-only effect, or another doubt; inactive means no such curve, though single readings can be large; an effect the other way counts as inactive or inconclusive.

CC1CN=C(Nc2ccc(F)cc2)S1 (centres undefined)	HCMV inh inconclusive
CCOC(=O)C1=C(C)NC2=C(C(=O)CC(C)(C)C2)C1c1ccc(O)c(OCC)c1 (centres undefined)	Pf growth 48h inconclusive
O=C(CSc1ccc2nnc(-c3ccccn3)n2n1)Nc1ccc(F)cc1F	Pf growth 96h inconclusive, Pf growth 48h inconclusive, HCMV inh inconclusive, HCV inh inconclusive
Cc1cccc(N2CCN(S(=O)(=O)c3cccc4nonc34)CC2)c1C	Pf growth 96h 2.94µM
O=C(C1CCCN(S(=O)(=O)c2cccc3nonc23)C1)N1CCN(c2ccccc2Cl)CC1 (centres undefined)	Pf growth 96h 11.7µM, Pf growth 48h 11.7µM, HCV inh inconclusive
CC(C)CCN1CCN(Cc2nc(-c3ccc(F)cc3)cs2)CC1CCO (centres undefined)	Pf growth 96h 11.7µM, Pf growth 48h inconclusive
COc1cc(OC)cc(C(=O)NNC(=O)CCNS(=O)(=O)c2ccc(Br)cc2)c1	none (no result: Pf growth 96h, Sm TGR inh, Pf growth 48h)
CC(C)CCN1CCN(Cc2ccsc2)CC1CCO (centres undefined)	Pf growth 96h 13.1µM
Cc1cccc(N=CC=C2OC(C)(C)C(C)(C)O2)c1	Pf growth 48h inconclusive
C/C(=N\NC(=O)c1ccc(O)cc1)c1ccc2c(c1)Nc1ccccc1S2	Pf growth 96h inconclusive, Pf growth 48h inconclusive, HCV inh 10µM
C=CCOc1ccc(CN(C)CC(O)COc2cccc3ccccc23)cc1 (centres undefined)	Pf growth 96h inconclusive, Pf growth 48h 10.4µM, HCV inh 31.6µM
CCn1c2ccc(OC)cc2c2nc3ccccc3nc21	Pf growth 48h inconclusive, HCV inh 7.94µM
COc1ccccc1C(=O)N1c2ccccc2Sc2ccccc21	HCMV inh -72.7, HCV inh inconclusive
COC(=O)C1=C(c2ccc(OC)c(OC)c2)C[C@@H]2CC[C@H]1N2C(=O)NC1Cc2ccccc2C1	Pf growth 96h inconclusive, Pf growth 48h inconclusive
Cc1cc(C(=O)NCCC2=CCCCC2)c(C)o1	Pf growth 96h inconclusive, Sm TGR inh 22µM
CN(C)Cc1ccc(O)c(CCc2ccccc2)n1	Sm TGR inh inconclusive, Pf growth 48h 5.2µM
C/C(=N\NC(=O)c1ccccc1F)c1ccc2c(c1)Nc1ccccc1S2	Pf growth 96h inconclusive, HCMV inh -69.2, HCV inh inconclusive
Cc1ccc(NC(=O)Cn2c(C)cc(C)c(C#N)c2=O)cc1	none (no result: SARS PLP yeast, Pf growth 96h, Pf growth 48h, HCV inh)
O=C(O)c1cccc(S(=O)(=O)N2CCN(C(c3ccccc3)c3ccccc3)CC2)c1	Pf growth 96h 13.1µM, Pf growth 48h 10.4µM
Cn1c(-c2c(N)n(CCc3ccccc3)c3nc4ccccc4nc23)nc2ccccc21	Pf growth 96h 5.22µM, HCV inh inconclusive (no result: Pf growth 48h)
O=C(c1ccc2nc(Cc3ccccc3F)oc2c1)N1CC[C@H](O)C1	none
CC(C)CNC(=O)c1coc(=O)c(Br)c1	Pf growth 48h inconclusive, HCMV inh -77, HCV inh inconclusive (no result: Pf growth 96h)
COc1ccc(-n2nc(C(=O)NCC(=O)N3CCN(c4ccccc4)CC3)c3ccccc3c2=O)c(OC)c1	none
COC(=O)C1=C(c2ccc(F)cc2OCc2ccccc2)C[C@@H]2CC[C@H]1N2C(=O)NCc1ccc(F)cc1	Pf growth 96h inconclusive, Pf growth 48h 10µM, HCV inh inconclusive
O=c1c(S(=O)(=O)c2ccccc2)cn(Cc2cccc(F)c2)c2cc(N3CCOCC3)c(F)cc12	HCMV inh -70.8 (no result: SARS PLP yeast, Pf growth 96h, Pf growth 48h, HCV inh)
COc1ccc(N2CC(NC(=O)c3ccc(S(=O)(=O)N4CCOCC4)cc3)CC2=O)cc1OC (centres undefined)	none (no result: SARS PLP yeast, Pf growth 96h, Pf growth 48h, HCV inh)
Cc1cc2c(c(=O)o1)[C@@]1(C(=O)N(C)c3ccccc31)C1=C(CCC1=O)O2	none (no result: SARS PLP yeast, Pf growth 96h, Sm TGR inh, Pf growth 48h, HCV inh)
Cc1c(C(=O)N2CCN(Cc3ccc4c(c3)OCO4)CC2)sc2ncnc(N3CCN(c4ccccc4F)CC3)c12	Pf growth 96h inconclusive, HCMV inh -76.4, HCV inh inconclusive
Cc1nc2cc(-c3ccc(F)cc3)[nH]n2c(=O)c1C	Pf growth 96h inconclusive
Cc1ccc(-c2cc(C(=O)O)c3cc(Br)ccc3n2)o1	Sm TGR inh 2µM
COC(=O)C1=C(c2ccc(F)cc2F)C[C@@H]2CC[C@H]1N2C(=O)NCc1ccc(C(F)(F)F)cc1	Pf growth 96h inconclusive, Pf growth 48h 12µM
O=C(NC1CC(=O)N(c2ccccc2)C1)C1CC1 (centres undefined)	none
Cc1cc(C)c2cc(C#N)c(NCCNC(=O)c3cccnc3)nc2c1	none (no result: SARS PLP yeast, Pf growth 96h, Sm TGR inh, Pf growth 48h, HCV inh)
Fc1ccc(-c2nc3ccc(Cl)cn3c2Cc2cccc(F)c2)cc1	none (no result: SARS PLP yeast, Pf growth 96h, Sm TGR inh, Pf growth 48h, HCV inh)
COc1ccc(C2=C(C)C(=NCCCN3CCN(c4cc(Cl)ccc4C)CC3)NS2(=O)=O)cc1	none (no result: SARS PLP yeast, Pf growth 96h, Pf growth 48h, HCV inh)
COc1ccc([C@@H]2Sc3ccccc3N(CCN(C)C)C(=O)[C@@H]2OC(C)=O)cc1	Pf growth 48h inconclusive
CCCCNC(=S)N(C)/N=C/c1c(F)cccc1F	HCMV inh -90, HCV inh inconclusive
CC1=C(CCN2CCN(C3CCCC3)C(CCO)C2)C(C)(C)CCC1 (centres undefined)	Pf growth 48h inconclusive, HCV inh inconclusive
CCN1CCN(C(=O)CNC(=O)c2nn(-c3ccc(OC)cc3)c(=O)c3ccccc23)CC1	Pf growth 96h 1.5µM
CCCCNC(=S)N(C)/N=C/c1ccccc1F	none
NC(c1csc(Nc2ncccn2)n1)c1ccccc1Cl (centres undefined)	none (no result: SARS PLP yeast, Pf growth 96h, Sm TGR inh, Pf growth 48h, HCV inh)
COc1ccc(C(=O)Nc2c(-c3cccs3)c(=O)c3ccccc3n2C)cc1	none
Cc1ccccc1N=CC=C1OC(C)(C)C(C)(C)O1	Pf growth 48h 8.28µM
Cc1ccc(NC(=O)CN(C)S(=O)(=O)c2ccc3c(c2)n(C)c(=O)c(=O)n3C)cc1	Pf growth 96h 12µM, Pf growth 48h inconclusive, HCMV inh inconclusive
COC(=O)C1=C(c2cccc(OC)c2OC)C[C@@H]2CC[C@H]1N2C(=O)NCc1ccc(F)cc1	none (no result: SARS PLP yeast, Pf growth 96h, Sm TGR inh, Pf growth 48h)
COc1cccc(C(c2c(NC(=O)c3ccco3)sc(C)c2C)N2CCOCC2)c1 (centres undefined)	Pf growth 96h 3.3µM, Pf growth 48h 4.7µM, HCV inh inconclusive
CCOc1ccc(C2SCC(=O)Nc3c2c(=O)[nH]n3C2CCCCCC2)cc1 (centres undefined)	Pf growth 96h inconclusive
Cn1c(-c2c(N)n(C3CCCC3)c3nc4ccccc4nc23)nc2ccccc21	Pf growth 96h 8.28µM, Pf growth 48h 11.7µM, HCMV inh inconclusive, HCV inh inconclusive
COC(=O)C1=C(c2ccc(F)cc2OCc2ccccc2)C[C@@H]2CC[C@H]1N2C(=O)NCc1ccc(C)cc1	Pf growth 96h inconclusive, Pf growth 48h 9.3µM, HCMV inh -67, HCV inh inconclusive
COCCCn1c(N)c(-c2nc3ccccc3n2C)c2nc3ccccc3nc21	Pf growth 48h inconclusive, HCMV inh inconclusive, HCV inh inconclusive (no result: Pf growth 96h)
